Inconclusive results are not listed. Calls of active or inactive are those of the source. Calls come from the whole dose curve; as a rule, active = well fitted cell-killing curve with a large enough effect; inconclusive = small, poorly fitted or top-dose-only effect, or effect the other way; inactive = flat fitted curve, though single readings scatter. Where a SMILES comes first, the peptide text is derived from it. The star is where a group is joined. AFC = O=c1cc(C(F)(F)F)c2ccc(N*)cc2o1
Assays:
Assay in all cases: Primary qHTS to identify gynecologic anti-cancer compounds using libraries of approved drugs and bioactive compounds (AID 1345084); note: nearly all actives have a fitted effect of over 55% in size
Details in all cases: Gynecologic cancer cell panel viability, ATPlite luminescence, 48 h; series mostly up to 57.5 µM
SKOV3 = test system: SKOV3
Outline: (§1)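 Measured: luminescence after ATPlite addition (15 min, RT). Exposure: 48 h, 37 C, 5% CO2.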

Tov-21-G = test system: Tov-21-G
Outline: as §1

Tov112D = test system: Tov112D
Outline: as §1

Measured: Potency

CC(=O)N[C@@H](CC(C)C)C(=O)N[C@@H](CCC(=O)O)C(=O)N[C@@H](CCC(=O)O)C(=O)N[C@@H](CC(=O)O)C(=O)Nc1ccc2c(C(F)(F)F)cc(=O)oc2c1 (Ac-LEED-{AFC})
inactive: SKOV3 | Tov-21-G | Tov112D

CC(C)N(C[C@H]1O[C@@H](n2cnc3c(N)ncnc32)[C@H](O)[C@@H]1O)C1CC(CCc2nc3ccc(C(C)(C)C)cc3[nH]2)C1 (some centres undefined)
inactive: SKOV3 | Tov-21-G | Tov112D

CCOC(=O)[C@H](CCc1ccccc1)N[C@@H](C)C(=O)N1C2CCCCC2C[C@H]1C(=O)O (some centres undefined)
inactive: SKOV3 | Tov-21-G | Tov112D

COc1ccccc1-n1c(SCC(=O)Nc2nc3ccc(C)cc3s2)nc2c(c1=O)SCC2
inactive: SKOV3 | Tov-21-G | Tov112D

COc1ccccc1CC(C(=O)O)N(C)C(=O)c1ccccc1 (centres undefined)
inactive: SKOV3 | Tov-21-G | Tov112D

CC1(CO)CC2C(O)C(=O)C3(CO)CC3(C)C2C1 (centres undefined)
inactive: SKOV3 | Tov-21-G | Tov112D

COC(=O)CC1(O)C(=O)Nc2ccccc21 (centres undefined)
inactive: SKOV3 | Tov-21-G | Tov112D

CC(=O)OC(CSC1CCC(=O)OC(C)CCC(=O)C1)C(=O)O (centres undefined)
inactive: SKOV3 | Tov-21-G | Tov112D

COc1cc(C2Oc3c(OC)cc(/C=C/C(=O)OC[C@H]4O[C@@H](OC(C)(C)C(=O)O)[C@H](O)[C@@H](O)[C@@H]4O)cc3C2CO)ccc1O (some centres undefined)
inactive: SKOV3 | Tov-21-G | Tov112D

CC1[C@@H](O)[C@@H](O)C2[C@]3(C)C(C[C@H]4OC(=O)[C@H](O)[C@]1(O)[C@@]24C)C(C)(O)C[C@H](O)[C@H]3O (some centres undefined)
inactive: SKOV3 | Tov-21-G | Tov112D

CC12CC34C=CC(=O)C(C)(CCC(=O)O)C3C(CC1C4)O2 (centres undefined)
inactive: SKOV3 | Tov-21-G | Tov112D

CC(C)(OC1OC(CO)C(O)C(O)C1O)C1CCC(O)(CO)C2CC(O)C(C)(O)C2C1 (centres undefined)
inactive: SKOV3 | Tov-21-G | Tov112D

CCC(=O)N[C@@H]1Cc2ccccc2[C@H](c2ccccc2)C1
inactive: SKOV3 | Tov-21-G | Tov112D

Cc1cccc(-c2[nH]c(CNc3ccccc3F)nc2-c2ccc3ncnn3c2)n1
inactive: SKOV3 | Tov-21-G | Tov112D

C=C[C@H]1[C@H](O[C@@H]2O[C@H](CO[C@@H]3OC[C@](O)(CO)[C@H]3O)[C@@H](O)[C@H](O)[C@H]2O)OC=C2C(=O)OCC[C@H]21
inactive: SKOV3 | Tov-21-G | Tov112D

C=C[C@](C)(CC/C=C(\C)C(=O)O)O[C@@H]1OC[C@H](O)[C@H](O)[C@H]1O
inactive: SKOV3 | Tov-21-G | Tov112D

C=Cc1cc(O)cc2nc(-c3ccc(O)c(F)c3)oc12
inactive: SKOV3 | Tov-21-G | Tov112D

C[C@@H]1C(=O)O[C@H]2[C@H]1CC[C@@]1(C)C(=O)C=C[C@](C)(O)[C@H]21
inactive: SKOV3 | Tov-21-G | Tov112D

NCCOCCOCCNC(=O)Cc1ccc(Nc2nc(NCc3ccc(F)cc3)nc(NCC3CCCCC3)n2)cc1
inactive: SKOV3 | Tov-21-G | Tov112D

C=C1CC[C@H]2[C@@](C)(CCC[C@@]2(C)C(=O)O)[C@@H]1CCC(C)CCO (some centres undefined)
inactive: SKOV3 | Tov-21-G | Tov112D

C[C@@H]1CC[C@]2(C)C3(C)CC[C@@]2(OC3=O)[C@@]12C[C@H](c1ccoc1)OC2=O
inactive: SKOV3 | Tov-21-G | Tov112D

C=C[C@H]1[C@H](O[C@@H]2O[C@H](CO)[C@@H](O)[C@H](O)[C@H]2O)OC=C2C(=O)OCC[C@]21O
inactive: SKOV3 | Tov-21-G | Tov112D

CC(=O)OCCC(C)CCC1C(C)(O)CCC2C(C)(C)CCCC21C (centres undefined)
inactive: SKOV3 | Tov-21-G | Tov112D

COc1c2c(c(C)c3c1C(=O)OC3)O[C@@]1(C)C[C@@H](O)[C@]34O[C@](OC)(CC[C@]3(C)[C@H]1C2)OC4(C)C
inactive: SKOV3 | Tov-21-G | Tov112D

NC1CCC(N[C@@H]2C[C@H]2c2ccccc2)CC1 (some centres undefined)
inactive: SKOV3 | Tov-21-G | Tov112D

CC(C)(O)/C=C1/C(=O)C(C)(C)C(=O)C(C)(C)C1(O)O[C@@H]1O[C@H](COC(=O)c2cc(O)c(O)c(O)c2)[C@@H](O)[C@H](O)[C@H]1O (some centres undefined)
inactive: SKOV3 | Tov-21-G | Tov112D

COc1ncc(-c2ccc3c(Nc4cc(Oc5cc(F)cc(F)c5)cc(C(=O)O)c4)c(S(=O)(=O)NC4CC4)cnc3c2)c(OC)n1
inactive: SKOV3 | Tov-21-G | Tov112D

C=CC1C(O[C@@H]2O[C@H](CO)[C@@H](O)[C@H](O)[C@H]2O)OC=C(C(=O)OC)C1CC(=O)O (some centres undefined)
inactive: SKOV3 | Tov-21-G | Tov112D

Source: PubChem BioAssay (NCATS)
